Molecules are shown by their SMILES. The campaign covered roughly 48,000 compounds. About 13,000 (27%) showed an effect of 50% or more. Some of the results follow.

The test system of the test is Wolbachia pipientis. As to the kind of experiment: Anti-Wolbachia Cell-Based Screen. In kind it is functional. Details: scale not given: in the data most compounds retested in dose-response had high values. The note with it: 5 µM.
Regarding `CCO[C@@H]1CC[C@H]2[C@H]1OCCN2C(=O)c1ccc(C)o1`, the “Percent Effect” value amounted to 0.08907%.
As for `O=C(CSc1ccc(F)c(F)c1)NS(=O)(=O)c1ccc2c(c1)OCCO2`, the figure is -0.1688%; as for `O=C1NCc2ccccc2CC12CCN(Cc1c(F)cccc1Cl)C2` (centres undefined), 159.3%.
For `Cc1cnc(C(=O)N2CCc3ncnc(C)c3CC2)cn1` the value was -11.83%.
For `O=C(O)c1ccccc1CN1CCC2(Cc3ccccc3CNC2=O)C1` (centres undefined) the value was 101.8%; for `FC(F)(F)C1CCCn2c(CNCc3ccco3)nnc21` (centres undefined), 4.38%.
For the molecule `Cc1n[nH]c(SCC(=O)N[C@@H](C)C(N)=O)n1`, the “Percent Effect” value is -9.569%.
With `Clc1ccccc1C1(c2ccnc(-c3ncccn3)n2)CCNCC1`, the “Percent Effect” value is on record as -1.363%.
As to `CCc1nnc(CN(C)c2nc(C3CCCC3)nc3c2cnn3C)o1`, the “Percent Effect” value is given as -12.86%.
As for `COc1ccccc1OC1CCN(c2nc(N)nc3[nH]cnc23)CC1`, the figure is -23.58%.
As for `CNC(=O)c1cccc(CCNc2ccccn2)c1`, the figure is -20.45%.
`Cc1cnn(CCNCC(=O)NCC2(c3ccccc3)CC2)c1`: the “Percent Effect” value was 75.55%.
For `CC(C)c1nc(CN(C)C(=O)CCNC(=O)c2ccccc2F)no1` the value was -5.471%.
Take `C[C@@H]1CN(S(=O)(=O)N2CCOCC2)C[C@@]1(O)C1CC1`: the “Percent Effect” value is given as 13.89%.
`COC1CN(C(=O)C2CC2)CCC(=O)N(C)c2ccccc21` (centres undefined): the “Percent Effect” value came to 115%.
As for `CSCc1cccc(S(=O)(=O)NCCCN2CCOCC2)c1`, the figure is -6.624%; as for `CCN1CCNC(=O)C12CCN(S(=O)(=O)c1ccccc1)CC2`, -28.29%; as for `O=C1NCCN1C1CCN(Cc2nc(-c3ccc(F)cc3)no2)CC1`, 108.3%.
In the case of `FC(F)(F)c1cc(C2CCCN(c3ncccn3)C2)n2ccnc2n1` (centres undefined), the “Percent Effect” value was 126.4%.
As for `CCN(CC)C(=O)[C@@H]1C[C@@H](NC(=O)c2cccn2C2CC2)CN1C`, the figure is 0.5236%.
As for `CCN1CCN(C(=O)c2ccc3c(c2)CCCN3)[C@H]2CS(=O)(=O)C[C@H]21`, the “Percent Effect” value is -2.171%.
As for `Cc1ccc(OC2(C(=O)O)CCN(C/C=C/c3ccco3)CC2)cn1`, the “Percent Effect” value is recorded as 1.431%.
For `c1nc2onc(C3CC3)c2cc1-c1nnc(C2CC2)o1` the value was -6.537%.
For `O=C(NC[C@H]1OC[C@@H]2CCN(C3CCOCC3)C[C@@H]21)c1ccncc1.O=C(O)C(F)(F)F.O=C(O)C(F)(F)F` the value was -8.097%.
Turning to `CC(NC(=O)N1CCSC(C)(C)C1)c1noc(-c2ccccc2)n1` (centres undefined), the “Percent Effect” value is recorded as -9.511%.
For `Cc1cc(-c2ccc(=O)n(C3CCN(C(=O)C4CC4)CC3)n2)c(C)o1`, the “Percent Effect” value is 96.13%.
As for `COc1ncccc1C(=O)N1CC(c2nc(-c3ccco3)no2)C1`, the figure is 8.085%.
With `COc1c(CNCc2ccccc2Cn2ccnc2)c(C)nn1C`, the “Percent Effect” value was found to be 97.96%.
As for `CC(C)N(C(=O)c1ccccc1-c1nc2c([nH]1)CCNC2)C(C)C`, the figure is 16.68%; as for `CN1CCN(c2cccc(NC(=O)NCc3csc(N(C)C)n3)c2)C1=O`, -9.852%; as for `O=C(CCc1ccc(F)c(F)c1)N1CCCCC1Cn1cccn1` (centres undefined), 87.24%.
As to `Cc1nnc([C@H]2CC[C@@H]3[C@@H](CCN3CC3CCOCC3)O2)o1`, the “Percent Effect” value is given as -4.928%.
Take `CN1CCC(N2C[C@H](O)C[C@H]2c2nc(Cc3ccccc3)no2)CC1`: the “Percent Effect” value was found to be -1.075%.
Take `CSCCc1n[nH]c2c1CN(S(=O)(=O)c1c(C)nn(C)c1C)CC2`: the “Percent Effect” value is listed as -3.086%.
Turning to `CC1CCN(C(=O)Cc2ccc(S(=O)(=O)C(F)F)cc2)CC1`, the “Percent Effect” value is 3.078%.
For `Cc1ccc(-c2nc(CN3CCn4c(nnc4C4CC4)C3)no2)cc1` the value was -10.52%; for `COc1ccc(CN2CC[C@@H]3CN(S(C)(=O)=O)CCO[C@@H]3C2)cc1.O=C(O)C(F)(F)F`, 4.247%.
For `CC(C)OCCOCc1cccc(NC(=O)N2CCCC(O)C2)c1` (centres undefined) the value was -8.695%; for `O=C(Nc1cccnc1)C1Cc2nc(-c3ccsc3)sc2N1CC1CC1.O=C(O)C(F)(F)F` (centres undefined), 52.78%.
Turning to `Cc1cnn(CCNCc2nc(-c3ccccc3Cl)no2)c1`, the “Percent Effect” value is listed as -13.51%.
Take `CCN1C[C@H]2C3(CCN(S(=O)(=O)CC)CC3)CC[C@@]2(C(=O)N(C)C)C1.O=C(O)C(F)(F)F`: the “Percent Effect” value is on record as -7.289%.
For `Cc1ccc(NC2CCN(C(=O)CCc3ccncc3)CC2)nn1` the value was 118.5%; for `Cc1cc(=O)n(CC(=O)NCCC(C)C)c(-c2cccc(Cl)c2)n1`, -16.01%.
Consider `Cc1nn(C)c(C)c1C1CCCN1Cc1nc(-c2ccco2)oc1C` (centres undefined), for which the “Percent Effect” value is on record as -2.901%.
For `CN1CCN(C(=O)c2cnc3c(cnn3C3CCCC3)c2)CC1` the value was 4.55%; for `CCCN(CC1CC1)S(=O)(=O)c1ccc(NC(C)=O)cc1`, 9.5%; for `CNc1nc2c(c(C(=O)N3CCCC3)n1)CN(C(=O)C1CCCC1)CC2`, 99.86%.
As for `Clc1ccc(CN(CCN2CCOCC2)Cc2cccnc2)cc1Cl`, the figure is 180.4%; as for `Cc1nc(C)n(CC2CCCCN2Cc2ncc(C(C)(C)C)o2)n1` (centres undefined), 8.215%.
As for `CNCC(=O)N1CCCC(c2cccc(Nc3nc(C)cc(C)n3)n2)C1` (centres undefined), the figure is -17.94%; as for `COCC1CC2(CCN(C(=O)c3cc(C)oc3C)CC2)CN1C(C)C.O=C(O)C(F)(F)F` (centres undefined), 17.98%; as for `CC(C)c1cc(NC(=O)c2ccc(C(=O)NC(C)(C)C)cc2)[nH]n1`, -2.024%.
Take `COc1ncccc1NC(=O)N(Cc1ccco1)C1CC1`: the “Percent Effect” value is 106.8%.
For `COCCN1CC(O)CN(C(=O)c2ccc(SC)cc2)CC1=O` (centres undefined) the value was 110.7%; for `OCc1cc2ccccc2nc1NCC1(O)CCC1`, 2.986%.
For `Cc1cc(NC(=O)N2CCN(c3cccs3)CC2)ccc1C(N)=O` the value was 6.081%; for `CCC1(CO)CCCN(C(=O)c2cc(COc3cccc(F)c3)[nH]n2)C1` (centres undefined), 87.47%; for `CC(C)CC(=O)N1CCN(Cc2cc(-c3ccncc3)nn2C)CC1`, 111%.
`COc1ccccc1[S+]([O-])CC(=O)NCc1cc(F)cc(F)c1` (centres undefined): the “Percent Effect” value is given as -8.178%.
As for `COc1ccccc1CC(C)(C)NC(=O)CNS(C)(=O)=O`, the figure is -9.621%; as for `CNC(=O)C1(CCCc2ccccn2)CCN1Cc1coc(C)n1` (centres undefined), 87.23%.
For `N#Cc1cccc(CN2C[C@H](NC(=O)C3CC3)[C@H]3OCCC[C@H]32)c1.O=C(O)C(F)(F)F` the value was 100.2%; for `COc1cccc(CNC(=O)c2nc3c(o2)CN(C(=O)N(C)C)C3)c1`, -21.04%.
For `CCn1cc(S(=O)(=O)N2CCC(C)Sc3ccccc32)cn1` (centres undefined) the value was -6.533%.
As to `COc1ccccc1OCc1cc(C(=O)N2CCOCC2CO)n[nH]1` (centres undefined), the “Percent Effect” value is recorded as -19.45%.
Consider `CN(C)CCN1C[C@@H]2CN(S(=O)(=O)c3cccs3)C[C@@H]2C1=O.O=C(O)C(F)(F)F`, for which the “Percent Effect” value is -17.1%.
For the molecule `CNC(=O)c1cccc(NC(=O)NCc2ccc(SC)cc2)c1C`, the “Percent Effect” value is -19.71%.
Regarding `CC(C)COC[C@H]1CC[C@H]2[C@H](CCN2C(=O)c2ccncc2F)O1.O=C(O)C(F)(F)F`, the “Percent Effect” value worked out at 108.1%.
For `NC(=O)CN1CCCC(c2ccnc(Nc3ncccn3)c2)C1` (centres undefined) the value was 104.7%.
For `CC(C)N1CCCC(C(=O)NCc2noc(Cc3ccccc3)n2)C1` (centres undefined) the value was -0.7063%; for `CN(C(=O)Cc1c[nH]c2ccccc12)C1CCN(c2ccccn2)CC1`, -5.005%; for `O=C(NCc1nn(-c2ccccc2)c2c1CCC2)N1CCSCC1`, 9.143%.
For `CC(=O)NC(Cc1c[nH]c2cc(F)ccc12)C(=O)Nc1cnn(C)c1` (centres undefined) the value was -8.595%; for `c1cncc(-c2ccc3c(c2)CCC32CCNCC2)c1`, -33.05%; for `CN(C)C(=O)Cc1nc(CN2CCn3c(nnc3C3CC3)C2)cs1`, 2.901%.
Turning to `CC(Oc1ccc(OCc2ncc(C(C)C)o2)cc1)C(N)=O` (centres undefined), the “Percent Effect” value was 3.924%.
With `O=C([C@@H]1CCCO1)N1CCn2c(Cn3cccn3)cnc2C1`, the “Percent Effect” value turned out to be 2.282%.
Regarding `CCN(Cc1cccc(-c2ccncc2)c1)S(N)(=O)=O`, the “Percent Effect” value is -1.235%.
As for `CN1CCN(Cc2cccnc2)C(=O)C12CCN(CC1CCOC1)CC2.O=C(O)C(F)(F)F.O=C(O)C(F)(F)F.O=C(O)C(F)(F)F` (centres undefined), the figure is -19.27%.
For the molecule `COc1ccc2cccc(CC(=O)NCc3nccc(N)n3)c2c1`, the “Percent Effect” value is listed as -13.23%.
As for `Cc1ncccc1C(=O)Nc1ccc2ccn(CCN(C)C)c2c1`, the figure is -6.665%; as for `O=C(C1CCCC1)N1CCOc2cccc(F)c21`, 1.761%; as for `CC(NCCn1cccn1)c1ccc(F)cc1F` (centres undefined), 14.02%.
Take `COC(=O)[C@@H]1CN(C(=O)Nc2ccccc2)CCN1C(C)=O`: the “Percent Effect” value is given as -6.785%.
On to `Cl.O[C@@H]1CN(Cc2cccc(F)c2)CC[C@H]1NCc1ccccn1`, for which the “Percent Effect” value is 63.1%.
Regarding `CCOc1ccc(CCCC(=O)N2CCC(c3nnn[nH]3)CC2)cc1C`, the “Percent Effect” value is 92.44%.
As for `CC(C)N1CCC(CC(=O)N(C)CC(=O)c2ccc(O)cc2)CC1`, the figure is -41.3%.
For `Cc1ccc(F)c(N2CCCC(NS(=O)(=O)CCCF)C2=O)c1` (centres undefined) the value was -1.757%; for `CC(C)(C)CC(=O)N[C@@H]1CO[C@H](CNC(=O)c2ccncc2)[C@H]1O`, -7.962%.
Take `CC1Cc2ccccc2N1C(=O)Cn1nc(-c2cccs2)cc(N)c1=O` (centres undefined): the “Percent Effect” value was determined as 146.8%.
As for `CC(C)C(=O)N1CCN(C(=O)c2cc(Cl)no2)[C@H]2CS(=O)(=O)C[C@H]21`, the figure is -5.437%; as for `CSc1ccc2cc(CN(C)CCCN(C)C)c(=O)[nH]c2c1`, -7.905%; as for `Cc1cccc(C2CCCN(C(=O)CN3CCOC3=O)C2)c1` (centres undefined), -2.013%.
As for `COc1ccc(N2CCN(C(=O)Cn3nccc3C)CC2(C)C)cc1`, the figure is 3.492%.
For `CCOCCn1c(=O)n(Cc2ccccc2F)c2cc(C(=O)O)cnc21` the value was -1.705%.
`CNC(=O)CN1CCC(CN(C)Cc2ccc(C)cc2C)CC1`: the “Percent Effect” value was 95.31%.
Take `COc1cccc(F)c1CN1CCC(c2nccc(C)n2)C1` (centres undefined): the “Percent Effect” value stood at 140.3%.
As for `O=C(C1CC1)N1C[C@H]2CNC[C@@]2(C(=O)NCCCc2ccccc2)C1`, the figure is -23.56%.
`COCC(=O)N1CCC2(CC1)CNc1ccc(F)cc12.O=C(O)C(F)(F)F`: the “Percent Effect” value was 7.249%.
For `Cl.Cl.Cn1cc(C(=O)NCc2cncc3c2CCN(CC2CC2)C3)cn1` the value was 108.8%; for `COc1cc(CNc2cnn(CC(F)F)c2)ccc1O`, 77.84%; for `CCOc1ccnc(N2CCCN(c3nc(C4CC4)ns3)CC2)n1`, -0.1352%.
For `CCS(=O)(=O)N1CCC2(CC1)CC[C@@]1(C(=O)N(C)C)CN(C(C)=O)C[C@@H]21` the value was -13.65%.
As for `COCCN(Cc1sccc1C)Cc1nccn1CCOC`, the “Percent Effect” value was 4.16%.

The values above are taken from ChEMBL document CHEMBL3988442, “University of Dundee, Small-Polar-MMV Screening Library” (2021).
